SARS PLpro yeast – qHTS of Yeast-based Assay for SARS-CoV PLP | S. cerevisiae expressing SARS-CoV PLpro, growth rescue | Potency, µM (series often up to 32.9 µM), inactives show top-dose activity, positive = growth rescue, usual class: activators | 330,000 compounds, 0.19% hits | AID 485353, 2010; calls by dose curve; note: potency is the fitted concentration of half-maximal effect; 0% is about no effect; nearly all actives have a fitted effect of over 55% in size
Lassa entry inh – qHTS for Inhibitors of binding or entry into cells for Lassa Virus | Lassa virus pseudotype entry inhibition, cell reporter | Potency, µM (highest dose often 37.9 µM), for the others: top-dose activity change, negative = inhibition, hits mostly inhibitors | 300,000 compounds, 1.2% hits; calls by dose curve; tested in HEK293 cells; note: potency is the fitted concentration of half-maximal effect; % is set by controls: 0 for no effect and ±100 for the full control effect; nearly all actives have a fitted effect of over 50% in size
FMDV antiviral – High Throughput Screening for Foot and Mouth Disease Virus Antivirals; 410,000 compounds, 1.2% hits; Potency, µM (top dose mostly 57.9 µM), without a hit: at the highest dose activity change, negative = inhibition, most hits filed as inhibitors; FMDV antiviral cell-based qHTS; calls by dose curve; tested in HEK293T cells; note: read-out not given here; potency is the fitted concentration of half-maximal effect; % is set by controls: 0 for no effect and ±100 for the full control effect; nearly all actives have a fitted effect of over 45% in size
HCMV inh – qHTS Assay for inhibitors of the human cytomegalovirus (HCMV). 410,000 compounds, 4.5% hits. AID 1259415, 2018. activity change, negative = inhibition, % at 57.5 µM. HFF cells, HCMV-luciferase reporter, 72 h; hits give low values; in the data active = activity change below about -60%; inconclusive = no clear call, values can overlap the other calls; inactive = above about -39%; note: % is set by controls: 0 for no effect and ±100 for the full control effect
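HFF cells seeded 16 h at 37C, treated with compounds, infected with luciferase-reporter HCMV at MOI 1 PFU/cell; luciferase read at 72 h post infection, normalized to buffer-only and Salinomycin controls.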
HCV inh – qHTS Assay for Inhibitors of Hepatitis C Virus (HCV); Potency, µM (doses to about 41.8 µM), for the others: top-dose activity change, negative = inhibition, hits mostly inhibitors; Huh7.5.1 HCVcc-Cre infection, luciferase reporter, 44 h; 340,000 compounds, 3.4% hits; active = well fitted inhibition curve with a large enough effect; inconclusive = small, poorly fitted or top-dose-only effect, or another doubt; inactive = no such curve, though single readings can be large or run the other way; note: potency is the fitted concentration of half-maximal effect; % is set by controls: 0 for no effect and ±100 for the full control effect
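Luciferase read-out (15 sec integration) after a 15 min room-temperature substrate step quantifies HCVcc-Cre infection. Cells, 1,000 per well, had compound added 4 h post-plating, then virus at ~0.5 moi, and were cultured 44 h.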
Marburg entry inh – qHTS for inhibitors of binding or entry into cells for Marburg Virus; Marburg virus pseudotyped entry inhibition, cell reporter; Potency, µM (top dose mostly 37.8 µM), for the others: at the highest dose activity change, negative = inhibition, actives largely listed as inhibitors; 300,000 compounds, 1.8% hits; AID 540276, 2011; calls by dose curve; tested in HEK293 cells; note: potency is the fitted concentration of half-maximal effect; % is set by controls: 0 for no effect and ±100 for the full control effect
An asterisk follows results filed as active; ? = inconclusive; / = no result shown; [ ] = another dose, or the depositor's remark. Most compounds without a hit are left out; they make up all but 8% or so of the library.

SMILES	SARS PLpro yeast	Lassa entry inh	FMDV antiviral	HCMV inh	HCV inh	Marburg entry inh
COc1ccc(-n2c(/C=C3\C(=O)N(C)c4ccccc43)nc3ccccc3c2=O)cc1	0%	?	?	-19	-14%	-12%[14.2 µM]
Cc1ccc2c(c1)C(c1ccc(F)cc1)N(C(=O)c1ccc(S(=O)(=O)N(C)C)cc1)CC(=O)N2 (stereo unspecified)	2%	/	0%	/	-12%	/
CCc1ccc(NC(=O)Cc2cn(C)c3ccccc23)cc1	-17%	-7%	53%	41	15%	2%[46.1 µM]
COC(=O)[C@]1(C)N[C@H](CN(C)C(C)=O)[C@@H]2C(=O)N(Cc3ccccc3)C(=O)[C@@H]21	3%	/	-15%	-3	-15%[8.37 µM]	/
Cc1ccc(C(=O)Nc2cc3ccccc3oc2=O)cc1	-3%	2.8µM*	2µM*	-67*	-16%	?
CCOC(=O)N1CCC(NC(=O)CSCc2nc(-c3cccc(OC)c3)oc2C)CC1	3%	-9%	?	-93*	?	?
COc1ccc(-n2nc3c(N4CCCC(C(=O)NCc5ccc(C)cc5)C4)nnc(C)c3c2C)cc1 (stereo unspecified)	/	?	-3%	-72*	/	/
O=[N+]([O-])c1cc(/C=N/N/C(=N/c2ccccn2)c2ccccn2)ccc1O	-2%	-22%	31%	-83*	?	?
CC(C)C(=O)N1CCN(c2ccc(NC(=O)COc3ccccc3[N+](=O)[O-])cc2)CC1	-1%	?	16µM*	?	?	?
CCn1c(SCC(=O)Nc2nc(-c3ccc(C)cc3)cs2)nnc1-c1ccccc1	-3%	?	13µM*	-72*	7.9µM*	?
COc1ccc(N2Cc3ccccc3C2=NC(=O)c2cccc([N+](=O)[O-])c2)cc1	8%	18%	20%	-29	0%	3%
CCN(CC)c1ccc(N=Cc2ccc([N+](=O)[O-])o2)cc1	-59%	?	-9%	-9	13µM*	?
O=C(Cn1ccn(-c2cccc(Cl)c2)c(=O)c1=O)NCCc1ccccc1	/	-3%[46.1 µM]	4%	-20	/	/
CCOC(=O)C(NC(=O)c1ccccc1Cl)(Nc1sc2c(c1C(N)=O)CCC2)C(F)(F)F (stereo unspecified)	13%	/	?	-30	-3%	2%
COc1cc(NC(=O)c2ccccn2)cc(OC)c1OC	0%	?	6%	-33	7%	1%
Oc1ccccc1-c1nc(N2CCCC2)c2ccccc2n1	4%	10%	4%	19	?	15%
O=C(Nc1ccc(N2CCN(C(=O)c3ccco3)CC2)cc1)c1cc(Br)ccc1Cl	-3%	?	?	-33	?	10µM*
O=C(N/N=C/c1cccc([N+](=O)[O-])c1)C1CC1c1ccccc1 (stereo unspecified)	24%	2.2µM*	-1%	-10	-15%	?
Fc1ccc(CNc2nc(-c3ccco3)cc(C(F)(F)F)n2)cc1	-17%	-21%	-28%	-16	?	9.2µM*
Cc1ccc(CN2CCC(NC(=O)c3ccccc3)CC2)cc1	0%	-14%[46.1 µM]	-10%	-15	-25%	?
CCS(=O)(=O)N1Cc2ccccc2CC1C(=O)Nc1nnc(SCc2ccc(C#N)cc2)s1 (stereo unspecified)	13%	0%	-28%	-66*	-12%	-15%
COC1=C[C@H](C(=O)N[C@H]2CCCC[C@H]2NC(C)=O)[C@@]2(C)Cc3ccccc3[C@@H]2CC1=O	/	/	/	/	/	-12%[14.2 µM]
CCCc1nc2ccc(Br)cc2c(=O)n1-c1ccc([N+](=O)[O-])c(C(F)(F)F)c1	-19%	?	?	-87*	?	?
